Compounds without any hit were thinned out: in the full panel of roughly 83,000, 20% have a hit.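 96-well plates, one dose, 48 hours. Percent growth reported; active if below 10.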 Unmarked numbers belong to inactive results. Active and inactive are the calls of the source.
How the values were obtained:
Experiment in all cases: NCI-60 one-dose screen, 48 h (100 = growth as untreated, 0 = no growth, -100 = all killed)
Details in all cases: 10 µM unless noted
DU-145 prostate = tested on: DU-145 prostate
K-562 leukemia = tested on: K-562 leukemia
MALME-3M melanoma = tested on: MALME-3M melanoma
MDA-MB-231 breast = tested on: MDA-MB-231 breast
RXF 393 renal = tested on: RXF 393 renal
SF-268 CNS = tested on: SF-268 CNS
SF-295 CNS = tested on: SF-295 CNS
SF-539 CNS = tested on: SF-539 CNS
UACC-257 melanoma = tested on: UACC-257 melanoma
M14 melanoma = tested on: M14 melanoma
HCT-15 colon = tested on: HCT-15 colon
HT29 colon = tested on: HT29 colon
SNB-75 CNS = tested on: SNB-75 CNS
SNB-19 CNS = tested on: SNB-19 CNS
U251 CNS = tested on: U251 CNS
PC-3 prostate = tested on: PC-3 prostate
SK-MEL-5 melanoma = tested on: SK-MEL-5 melanoma
UACC-62 melanoma = tested on: UACC-62 melanoma
LOX IMVI melanoma = tested on: LOX IMVI melanoma
SK-MEL-28 melanoma = tested on: SK-MEL-28 melanoma

NC(=O)CC(NC(=O)COc1ccc(Cl)cc1Cl)C(=O)O (stereo not given)
growth (DU-145 prostate): 104%
growth (K-562 leukemia): 103%
growth (MALME-3M melanoma): 105%
growth (MDA-MB-231 breast): 105%
growth (RXF 393 renal): 108%
growth (SF-268 CNS): 101%
growth (SF-295 CNS): 100%
growth (SF-539 CNS): 111%
growth (UACC-257 melanoma): 107%
growth (M14 melanoma): 106%
growth (HCT-15 colon): 112%
growth (HT29 colon): 107%
growth (SNB-75 CNS): 102%
growth (SNB-19 CNS): 103%
growth (U251 CNS): 101%
growth (PC-3 prostate): 94.2%
growth (SK-MEL-5 melanoma): 98.8%
growth (UACC-62 melanoma): 98.6%
growth (LOX IMVI melanoma): 97.1%
growth (SK-MEL-28 melanoma): 109%

CN1CCN(Cc2ccc(NC(=O)c3ccc(C#Cc4c(N)ncc5ccc(F)cc45)cc3)cc2C(F)(F)F)CC1
growth (DU-145 prostate): -46.5% (active)
growth (K-562 leukemia): -44.5% (active)
growth (MALME-3M melanoma): -88.1% (active)
growth (MDA-MB-231 breast): -72.5% (active)
growth (RXF 393 renal): -43.5% (active)
growth (SF-268 CNS): -21.1% (active)
growth (SF-295 CNS): -56.7% (active)
growth (SF-539 CNS): -90% (active)
growth (UACC-257 melanoma): -58.5% (active)
growth (M14 melanoma): -89.2% (active)
growth (HCT-15 colon): -55.4% (active)
growth (HT29 colon): -73.2% (active)
growth (SNB-75 CNS): -15.1% (active)
growth (SNB-19 CNS): -91.8% (active)
growth (U251 CNS): -75.8% (active)
growth (PC-3 prostate): -37.2% (active)
growth (SK-MEL-5 melanoma): -91.2% (active)
growth (UACC-62 melanoma): -73.3% (active)
growth (LOX IMVI melanoma): -94.3% (active)
growth (SK-MEL-28 melanoma): -97.8% (active)

CCCCCCCCCCCCCCCCNC(=S)N/N=C/c1ccc(OC)cc1
growth (DU-145 prostate): 104%
growth (K-562 leukemia): 105%
growth (MALME-3M melanoma): 103%
growth (MDA-MB-231 breast): 95.1%
growth (RXF 393 renal): 92%
growth (SF-268 CNS): 107%
growth (SF-295 CNS): 84.9%
growth (SF-539 CNS): 91.7%
growth (UACC-257 melanoma): 99.3%
growth (M14 melanoma): 96.1%
growth (HCT-15 colon): 108%
growth (HT29 colon): 102%
growth (SNB-75 CNS): 113%
growth (SNB-19 CNS): 99.8%
growth (U251 CNS): 97.9%
growth (PC-3 prostate): 88.5%
growth (SK-MEL-5 melanoma): 99.9%
growth (UACC-62 melanoma): 93.2%
growth (LOX IMVI melanoma): 108%
growth (SK-MEL-28 melanoma): 109%

C/C(=N\Nc1ccc(Cl)cn1)c1ccc2ccccc2n1
growth (DU-145 prostate): 19.9%
growth (K-562 leukemia): 5.97% (active)
growth (MALME-3M melanoma): 10.6%
growth (MDA-MB-231 breast): 31.5%
growth (RXF 393 renal): 30.5%
growth (SF-268 CNS): 10.3%
growth (SF-295 CNS): 2.94% (active)
growth (SF-539 CNS): 3.44% (active)
growth (UACC-257 melanoma): -19.9% (active)
growth (M14 melanoma): 0.159% (active)
growth (HCT-15 colon): 13.4%
growth (HT29 colon): 16.3%
growth (SNB-75 CNS): 32.5%
growth (SNB-19 CNS): 24.7%
growth (U251 CNS): 6.99% (active)
growth (PC-3 prostate): 17.7%
growth (SK-MEL-5 melanoma): -45% (active)
growth (UACC-62 melanoma): -7.97% (active)
growth (LOX IMVI melanoma): 2.73% (active)
growth (SK-MEL-28 melanoma): 17.5%

O=C(CN1C(=O)NC(c2ccccc2)(c2ccccc2)C1=O)c1ccc(N2CCCC2)cc1
growth (DU-145 prostate): 107%
growth (K-562 leukemia): 29.5%
growth (MALME-3M melanoma): 72.1%
growth (MDA-MB-231 breast): 113%
growth (RXF 393 renal): 81%
growth (SF-268 CNS): 97.8%
growth (SF-295 CNS): 72.1%
growth (SF-539 CNS): 100%
growth (UACC-257 melanoma): 85.8%
growth (M14 melanoma): 52.9%
growth (HCT-15 colon): 64.7%
growth (HT29 colon): 65.3%
growth (SNB-75 CNS): 77.8%
growth (SNB-19 CNS): 90.7%
growth (U251 CNS): 76.6%
growth (PC-3 prostate): 71.8%
growth (SK-MEL-5 melanoma): 70.8%
growth (UACC-62 melanoma): 89.5%
growth (LOX IMVI melanoma): 74.2%
growth (SK-MEL-28 melanoma): 73.9%

CC1(C)C(O)NC(Cl)=C(C#N)C1(C#N)C#N (stereo not given)
growth (DU-145 prostate): 110%
growth (K-562 leukemia): 94.4%
growth (MALME-3M melanoma): 136%
growth (MDA-MB-231 breast): 111%
growth (RXF 393 renal): 7.52% (active)
growth (SF-268 CNS): 123%
growth (SF-295 CNS): 174%
growth (SF-539 CNS): 95.9%
growth (UACC-257 melanoma): 109%
growth (M14 melanoma): 110%
growth (HCT-15 colon): 153%
growth (HT29 colon): 101%
growth (SNB-75 CNS): 98.4%
growth (SNB-19 CNS): 105%
growth (U251 CNS): 110%
growth (PC-3 prostate): 114%
growth (SK-MEL-5 melanoma): 114%
growth (UACC-62 melanoma): 131%
growth (LOX IMVI melanoma): 109%
growth (SK-MEL-28 melanoma): 108%

COc1cc2c(cc1OC)C(Cc1cc(OC)c(OC)cc1[N+](=O)[O-])=NCC2
growth (DU-145 prostate): 101%
growth (K-562 leukemia): 69%
growth (MALME-3M melanoma): 101%
growth (MDA-MB-231 breast): 82.6%
growth (RXF 393 renal): 90.8%
growth (SF-268 CNS): 90%
growth (SF-295 CNS): 42.9%
growth (SF-539 CNS): 80.6%
growth (UACC-257 melanoma): 102%
growth (M14 melanoma): 60.1%
growth (HCT-15 colon): 95.8%
growth (HT29 colon): 50.9%
growth (SNB-75 CNS): 88.2%
growth (SNB-19 CNS): 94.3%
growth (U251 CNS): 77.4%
growth (PC-3 prostate): 69.2%
growth (SK-MEL-5 melanoma): 93.6%
growth (UACC-62 melanoma): 83.7%
growth (LOX IMVI melanoma): 75.1%
growth (SK-MEL-28 melanoma): 92.7%

O=C(Cc1ccccc1[N+](=O)[O-])c1ccc2c(c1)OCO2
growth (DU-145 prostate): 106%
growth (K-562 leukemia): 94.1%
growth (MALME-3M melanoma): 96.1%
growth (MDA-MB-231 breast): 109%
growth (RXF 393 renal): 104%
growth (SF-268 CNS): 94.1%
growth (SF-295 CNS): 96.1%
growth (SF-539 CNS): 101%
growth (UACC-257 melanoma): 98.7%
growth (M14 melanoma): 103%
growth (HCT-15 colon): 104%
growth (HT29 colon): 102%
growth (SNB-75 CNS): 91.3%
growth (SNB-19 CNS): 97.7%
growth (U251 CNS): 98.8%
growth (PC-3 prostate): 96.8%
growth (SK-MEL-5 melanoma): 103%
growth (UACC-62 melanoma): 88.8%
growth (LOX IMVI melanoma): 96.9%
growth (SK-MEL-28 melanoma): 105%

Source: PubChem BioAssay (NCI)
